Measured values reported in PubChem BioAssay (NCI).
Compounds without any hit were thinned out: in the full panel of roughly 83,000, 20% have a hit.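 Negative percent growth values reflect cell death: -40 means 40% of the cells present at the start died, and -100 means all died.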 Unmarked numbers belong to inactive results. Activity calls are given as the source filed them. How the source made its calls: active means growth percent below 10; inactive means the rest.

Assays:
Assay in all cases: NCI-60 one-dose screen, 48 h (100 = growth as untreated, 0 = no growth, -100 = all killed)
Conditions in all cases: 10 µM unless noted
DU-145 prostate = system: DU-145 prostate
K-562 leukemia = system: K-562 leukemia
MALME-3M melanoma = system: MALME-3M melanoma
MDA-MB-231 breast = system: MDA-MB-231 breast
SF-268 CNS = system: SF-268 CNS
SF-295 CNS = system: SF-295 CNS
SF-539 CNS = system: SF-539 CNS
UACC-257 melanoma = system: UACC-257 melanoma
M14 melanoma = system: M14 melanoma
HCT-15 colon = system: HCT-15 colon
HT29 colon = system: HT29 colon
SNB-75 CNS = system: SNB-75 CNS
SNB-19 CNS = system: SNB-19 CNS
U251 CNS = system: U251 CNS
SK-MEL-5 melanoma = system: SK-MEL-5 melanoma
UACC-62 melanoma = system: UACC-62 melanoma
LOX IMVI melanoma = system: LOX IMVI melanoma
SK-MEL-28 melanoma = system: SK-MEL-28 melanoma
PC-3 prostate = system: PC-3 prostate

SMILES | growth (DU-145 prostate) | growth (K-562 leukemia) | growth (MALME-3M melanoma) | growth (MDA-MB-231 breast) | growth (SF-268 CNS) | growth (SF-295 CNS) | growth (SF-539 CNS) | growth (UACC-257 melanoma) | growth (M14 melanoma) | growth (HCT-15 colon) | growth (HT29 colon) | growth (SNB-75 CNS) | growth (SNB-19 CNS) | growth (U251 CNS) | growth (SK-MEL-5 melanoma) | growth (UACC-62 melanoma) | growth (LOX IMVI melanoma) | growth (SK-MEL-28 melanoma) | growth (PC-3 prostate)
COc1ccc(-c2cnnc3c(-c4cccc(C(F)(F)F)c4)cnn23)cc1 | 57.8% | 86.3% | 24.1% | 72.9% | 30.1% | -5.8% (active) | 15.9% | 44% | 78.7% | 68.3% | 63.6% | -26.9% (active) | 50.4% | 17.5% | 5.82% (active) | 62.6% | 75.4% | 56.1% | –
Clc1ccc(C2CC(c3cccc(Nc4ccncc4)c3)=NN2c2ccccc2)cc1 (centres undefined) | 56.7% | 0.432% (active) | -72% (active) | 75.2% | 82.1% | 70% | 71.5% | 34.5% | -80.6% (active) | -48.4% (active) | -9.64% (active) | 76.2% | 79.7% | -11.4% (active) | 68.6% | 93.9% | 25.6% | – | –
CNC(=O)c1c(NC(=O)c2ccc(C(C)C)cc2)sc2c(CN(C)C)c(O)ccc12 | 97.4% | -7.46% (active) | 88.5% | 95% | 90.8% | 97.7% | 97.3% | 110% | 86.8% | 14.2% | 87.1% | 98.1% | 103% | 81.7% | – | 99.9% | 57.3% | – | 79.4%
COc1cc(CNC(=O)CCCCC[P+](c2ccccc2)(c2ccccc2)c2ccccc2)c(OC)c2c1OCO2 | 81.1% | 20.8% | 55.5% | 72.8% | 66.9% | 87.2% | 73.1% | 21.2% | 76.2% | 99.8% | 45.2% | 68.5% | 53.6% | 63.7% | 84.3% | – | 61% | 42.1% | 63.2%
O=C(Nc1ccc2ncnc(Nc3ccc(Oc4cccc(F)c4)c(Cl)c3)c2c1)c1ccc(CN2CCOCC2)cc1 | 39.6% | 8.98% (active) | 38.9% | 46.1% | 49% | 27.3% | 53.2% | 53.1% | 14.7% | 11.2% | 20.9% | 55.8% | 50.8% | 36.5% | 4.82% (active) | – | 8.89% (active) | 52.2% | 14.6%
COc1ccc(-c2nc(N=Nc3c(O)[nH]c4ccccc34)nc(N3CCOCC3)c2C#N)cc1 | 63.7% | 75% | 51% | 42.6% | 62.4% | 86.4% | -47.2% (active) | 73.6% | 60.9% | 69.9% | 49.2% | 44% | 72.6% | 37.8% | 57.5% | – | 66.8% | 72.2% | 72.7%
CC(=O)c1c(C)[nH]c(-c2nc3ccc(N4CCN(C)CC4)cc3[nH]2)c1-c1ccccc1 | 59.7% | 24.7% | 23.7% | 32% | 53.6% | 38.1% | 24.9% | 48.4% | 94.7% | 14.9% | 14.5% | -10.6% (active) | 33.2% | 44.7% | – | 14.3% | 6.13% (active) | 47.3% | 32%
Cc1cccc(Oc2ccc(Nc3ncnc4ccc(NC(=O)CN(C)C)cc34)cc2Cl)c1 | 34.5% | -8.94% (active) | 25.9% | 41.1% | 54.8% | 58.4% | 59.9% | 81.8% | -77.1% (active) | -40.9% (active) | 3.23% (active) | 66.4% | 59.9% | 28.1% | 39.9% | 102% | -78.1% (active) | 48.1% | –
COc1ccc(-c2nc(SCC(C)C)nc(N/N=C(/C)c3ccc(OC)c(OC)c3)c2C#N)cc1 | 87.7% | 69.5% | 88.9% | 74.5% | 79.1% | 92.8% | 80.9% | 105% | 94% | 79.8% | 90.4% | 80.2% | 78.2% | 89.6% | 74.6% | – | 84.3% | 84.5% | 52.5%
CC(=O)c1c[nH]c2ccc(-c3ccnc(Nc4ccc(NC(=O)c5cccc(F)c5)c(CN5CCOCC5)c4)n3)cc12 | 2.59% (active) | 4.68% (active) | -21.7% (active) | -37.5% (active) | -16.8% (active) | -17.2% (active) | -56% (active) | 4.48% (active) | -19.4% (active) | 0.545% (active) | 7.18% (active) | -56.1% (active) | 0.141% (active) | 8.5% (active) | -74% (active) | – | -3.87% (active) | 1.85% (active) | -0.531% (active)
O=C1c2ccccc2C(=O)c2c(NCCN=Cc3ccccc3O)cccc21 | -26% (active) | 41.6% | 80.2% | 66.3% | 51.2% | 2.48% (active) | 62% | -14.3% (active) | 35.6% | 40.7% | 32.4% | 68.4% | 65.3% | 60.5% | – | 62.8% | 21.3% | 91.7% | 66.7%
N/C(=N\N=C\c1cc2ccccc2[nH]1)N/N=C/c1cc2ccccc2[nH]1 | 112% | 61.6% | 87.9% | 99.9% | 103% | 111% | 104% | 107% | 99.4% | 93.5% | 95.7% | 85.9% | 97.6% | 101% | 84.9% | 99.2% | 98.4% | 103% | –
COc1ccc(-c2nc3sccn3c2/C=C/C(=O)c2cc(OC)c(OC)c(OC)c2)cc1 | 75.7% | 44.2% | 53.3% | 52.8% | 67.4% | 54.6% | 53% | 69.1% | 63.6% | 40.2% | 46.9% | 37.2% | 59.9% | 43.1% | -10.9% (active) | – | 41.4% | 84.2% | 32.2%
O=C1CCCCCCCCC(O)C(O)CCCC(c2cccs2)O1 (centres undefined) | 117% | 96% | 107% | 84.8% | 95.9% | 93.7% | 106% | 60.9% | 99.7% | 96.7% | 114% | 102% | 87.1% | 98.3% | – | 81.8% | 96.5% | 123% | 88.2%
c1ccc(Cn2nc3c(c2-c2ccccc2)-c2oncc2CC3)cc1 | 112% | 73.2% | 89% | 96.8% | 107% | 76.7% | 110% | 92.1% | 98.2% | 99.3% | 96.3% | 84.6% | 102% | 87.9% | 84.8% | – | 90.2% | 94.4% | 68.5%
COc1ccc(-c2cnc(N)nc2-c2ccc(OC)cc2O)cc1 | 99.2% | 80.4% | 126% | 99.4% | 107% | 101% | 88.1% | 112% | 109% | 101% | 85.6% | 91.5% | 99.6% | 92.2% | 104% | – | 86.1% | 104% | 92%
CN1CCN(CCCOc2ccc3ncnc(Nc4ccc(Oc5cccc(C(F)(F)F)c5)c(Cl)c4)c3c2)CC1 | -8.56% (active) | -13.1% (active) | -90.2% (active) | -74.6% (active) | 28.1% | -64.7% (active) | -89.3% (active) | -53.5% (active) | -62.8% (active) | -55.7% (active) | -26.9% (active) | -21.1% (active) | 41.7% | -11% (active) | -96.8% (active) | – | -87.7% (active) | -93.2% (active) | 7.28% (active)
